# Source: PubChem BioAssay
# Cruzain inh Det: cruzain (T. cruzi) inhibition with detergent; P25779; purified cruzain, Z-FR-AMC fluorescence, 0.01% Triton; 200,000 compounds, 0.43% hits; Potency, µM, inactives show max response, negative = inhibition, most hits filed as inhibitors;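 note: plate controls were neutral wells for no effect and buffer without enzyme for full effect; nearly all actives have a fitted effect of over 40% in size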
# Target sequence (P25779 123-467 limits assumed): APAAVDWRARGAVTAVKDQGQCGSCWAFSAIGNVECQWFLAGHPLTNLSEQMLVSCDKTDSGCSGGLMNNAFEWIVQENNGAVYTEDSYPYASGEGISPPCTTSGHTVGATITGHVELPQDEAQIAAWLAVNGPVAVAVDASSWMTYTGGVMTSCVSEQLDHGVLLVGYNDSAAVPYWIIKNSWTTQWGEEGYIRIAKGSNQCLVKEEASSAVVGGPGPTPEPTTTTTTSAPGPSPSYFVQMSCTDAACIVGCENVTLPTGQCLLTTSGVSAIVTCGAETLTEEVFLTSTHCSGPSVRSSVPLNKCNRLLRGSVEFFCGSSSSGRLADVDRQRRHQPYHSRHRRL
#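 15 min RT preincubation of 1.5 nM cruzain with compound, then 2 uM Z-FR-AMC added; kinetic AMC fluorescence, 60 s delta. Triton X-100 0.01%, pH 5.5.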
# Cruzain inh noDet: blocks cruzain activity in detergent-free assay. purified cruzain, Z-FR-AMC fluorescence, no detergent. 200,000 compounds, 2.3% hits. Potency, µM, for inactives: max response, negative = inhibition, most hits filed as inhibitors. P25779;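 note: plate controls were enzyme without inhibitor for no effect and buffer without enzyme for full effect; nearly all actives have a fitted effect of over 40% in size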
#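 Purified cruzain at 1.5 nM, pre-incubated 15 min with compound at room temperature in 100 mM sodium acetate pH 5.5, 5 mM DTT, 0.00005% Triton X-100. Reaction started with 2 uM Z-FR-AMC; AMC fluorescence increase over 60 s gives rate.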
# The depositor's hits bear a star; u = inconclusive. A selection: hits, their analogues and other compounds. The true share with any hit is near 2.6%. Calls come from the whole dose curve; as a rule, active = well fitted curve in the direction sought with a large enough effect; inconclusive = small, poorly fitted or top-dose-only effect, or another doubt; inactive = no such curve, though single readings can be large; an effect the other way counts as inactive or inconclusive. Potency is the fitted concentration of half-maximal effect.
SMILES,Cruzain inh Det,Cruzain inh noDet
COc1ccc(/C=C/C=C2\N=C(SC)SC2=O)cc1,-6.4%,-11.2%
Cc1ccc(C(c2nnnn2C2CCCCC2)N2CCc3ccccc32)cc1 (stereo not drawn),-1.3%,25.1µM*
O=C(Nc1cc(-c2ccc(F)c(F)c2)no1)c1ccccc1F,-3.1%,25.1µM*
CCOC(=O)CBr,0.6%,1.0%
CCc1ccc2[nH]c3nc(SCc4nnc(-c5ccc(C)cc5)o4)nnc3c2c1,-0.1%,12.6µM*
O=C(CSc1nnc(-c2ccc(F)cc2)c2ccccc12)Nc1ccccc1,-4.7%,31.6µM*
CCOC(=O)C1CCCN(S(=O)(=O)c2cc3c4c(c2)CC(=O)N4CCC3)C1 (stereo not drawn),-1.2%,7.9%
COc1cccc(C(=O)Nc2cc(-c3cn4cccnc4n3)ccc2C)c1OC,-6.4%,-15.1%
O=C(Cc1cn2ccsc2n1)Nc1cccc2cnccc12,u,12.6µM*
Cc1ccc(S(=O)(=O)c2nnn3c2nc(NCCc2ccccc2)c2sccc23)cc1,0.0%,0.3%
Cc1ccc(CSc2oc(-c3ccco3)nc2S(=O)(=O)c2ccc(C)cc2)cc1,-8.6%,-11.3%
C[C@@H](C(=O)Nc1ccc2ccccc2c1)[C@H]1C[C@]1(C)[C@H](NS(=O)(=O)c1ccc2ccccc2c1)c1ccccc1,1.8%,10µM*
Cc1cccc(-c2nc3c(cnn3-c3ccccc3)c(=O)n2-c2ccc(Br)cc2)c1,-11.3%,-8.6%
O=C(Nc1nc(-c2cc(Cl)sc2Cl)cs1)c1cccs1,-4.6%,u
COc1ccc(CNC(=O)c2cc(-c3cccc(Cl)c3)on2)cc1,-2.5%,-8.1%
COc1cccc(Nc2nc(-c3ccc(O)cc3)cs2)c1,-8.7%,-6.8%
CCOC(=O)c1cccc(NS(=O)(=O)c2cc(Br)cc3c2N(C(=O)C2CC2)CC3)c1,-1.9%,-13.2%
Nc1ncnc2nc(-c3ccc(C[P+](c4ccccc4)(c4ccccc4)c4ccccc4)cc3)[nH]c12,-3.7%,-9.6%
O=C(Nc1cnn(Cc2ccc(Cl)cc2Cl)c1)c1noc2c1CCc1ccccc1-2,-6.4%,7.94µM*
O=C1C2C3C=CC(C3=C(c3ccccc3)c3ccccc3)C2C(=O)N1CCO (stereo not drawn),-8.4%,u
COC(=O)c1cc2oc3ccccc3c2n1Cc1nc(-c2ccc(Cl)cc2)oc1C,-0.1%,3.6%
CCc1cccc(NC(=O)C(Cc2ccccc2)NS(=O)(=O)c2cccs2)c1 (stereo not drawn),-9.7%,3.4%
CCN(CC)Cc1ccc(Nc2ccnc3cc(Cl)ccc23)cc1O,-17.2%,u
COc1ccc(-c2noc(-c3ccc(C)cc3Cl)n2)cc1OC,-0.1%,3.1%
Cc1ccc2oc(-c3cccc(NC(=S)NC(=O)c4cccs4)c3)nc2c1,-0.1%,u
SMILES,Cruzain inh Det,Cruzain inh noDet
O=C(Nc1cccc(Cl)c1)Nc1cccc(Cl)c1,-11.2%,1.8%
O=C1C2C3C=CC(C3=C(c3ccccc3)c3ccccc3)C2C(=O)N1Cc1ccccc1 (stereo not drawn),2.6%,20µM*
Cc1ccc(OC/C(O)=C(\C#N)c2nc3ccccc3s2)cc1,-2.9%,20µM*
O=C1CC(SCc2nc3ccccc3[nH]2)C(=O)N1c1ccc(F)cc1 (stereo not drawn),-7.2%,u
Cc1nn(-c2ccc(N3CCCC3)nn2)c(C)c1CCC(=O)N1CCN(c2ccccc2F)CC1,-4.8%,3.6%
CCNc1ncc2nc(CCc3ccccc3)c(=O)n(C3CC3)c2n1,-2.4%,0.4%
COC(=O)c1ccc(-c2nc3ccc(C)cc3o2)cc1,-2.4%,12.9%
CCOC(=O)c1ccc(N2C(=O)c3[nH]nc(-c4ccc(OC)cc4)c3C2c2ccc(C)cc2)cc1 (stereo not drawn),-2.4%,25.1µM*
Cc1nc2cc(NC(=O)N3CCN(c4ccccn4)CC3)ccc2o1,7.8%,2.8%
COc1ccc(C(=O)N2CCC(c3c[nH]c4ccccc34)(c3c[nH]c4ccccc34)CC2)cc1,-3.4%,-15.0%
O=C1c2ccccc2C(=O)c2c(Nc3cc4c5c(ccc6c7ccc8c9c(cc(Nc%10cccc%11c%10C(=O)c%10ccccc%10C%11=O)c(c3c56)c97)-c3ccccc3C8=O)C(=O)c3ccccc3-4)cccc21,-3.5%,6.2%
CCOC(=O)c1ccc(NS(=O)(=O)c2cc(-c3onc(C)c3C)ccc2C)cc1,-9.3%,1.4%
CCOC(=O)C1=C(C)NC(=S)NC1c1ccc(OC(=O)c2ccco2)cc1 (stereo not drawn),-7.9%,u
COC(=O)[C@H](COC(C)(C)C)NC(=O)O[C@@H]1C(=O)c2cc(OC)ccc2O[C@H]1c1ccc(OC)c(Br)c1,1.8%,7.8%
CCOc1ccc(-n2nc3ccc(NC(=O)c4ccc5c(c4)OCCO5)cc3n2)cc1,-3.0%,12.6µM*
COc1ccc2[nH]cc(CCNc3nc(-c4ccc(N(C)C)cc4)nc4ccccc34)c2c1,-16.0%,25.1µM*
COc1ccc(-c2cc3nc(C)c(CCC(=O)Nc4ccccc4C(C)=O)c(C)n3n2)c(OC)c1,-0.6%,4.5%
C[C@@H](C(=O)Nc1ccc2ccccc2c1)[C@H]1C[C@]1(C)[C@H](NC(=O)Oc1ccc(F)cc1)c1ccccc1,0.7%,15.8µM*
Oc1c(Br)cc(Br)cc1CN1CCN(Cc2ccccc2)CC1,-2.1%,1.6%
O=C(c1cccc(F)c1)N1CCC2(CCCN(c3ncccn3)C2)CC1,-0.1%,9.7%
O=C(c1ccc(-c2ccc([N+](=O)[O-])cc2)o1)N1CCCCC1,-6.8%,-4.7%
COc1ccc(-c2cc(=O)oc3cc(OCC(C)=O)ccc23)cc1,-5.5%,-6.5%
NC(N)=Nc1nc(CSCC/C(N)=N\S(N)(=O)=O)cs1,25.1µM*,12.6µM*
COc1cccc(NC(=O)C(Sc2nnc(Nc3ccccc3C)s2)c2ccccc2)c1 (stereo not drawn),-2.3%,u
O=C(c1cc(C(=O)NCc2ccccc2)c(=O)n(Cc2ccccc2)c1)c1cc(Br)ccc1O,8.6%,3.98µM*
SMILES,Cruzain inh Det,Cruzain inh noDet
Cc1ccc(Cn2c3ccccc3c3cnn(CC(=O)N4CCCCCC4)c(=O)c32)cc1,-3.7%,-1.4%
Cc1c(NC(=O)c2ccc(N3CCCC3)c([N+](=O)[O-])c2)cccc1-c1nc2ccccc2s1,-7.3%,7.94µM*
Cc1ccc(N=C2NC(=O)/C(=C/c3cn(C)c4ccccc34)S2)cc1C,-4.6%,12.6µM*
C/C(=N\NC(=O)c1ccc(CN2CCOCC2)cc1)c1cccc([N+](=O)[O-])c1,1.2%,-9.2%
C/C=C/C=C/C=O,-1.0%,-0.1%
CCCCCCCC[N+](CCCCCCCC)(CCCCCCCC)CCCCCCCC,-11.2%,-16.2%
COC(=O)c1c(NC(=O)CCCOc2cccc(C)c2)sc2c1C(C(=O)OC)CC2 (stereo not drawn),-9.0%,24.7%
CN1CCN(C(c2ccc(Cl)cc2Cl)c2sc3nc(-c4ccco4)nn3c2O)CC1 (stereo not drawn),0.0%,-4.0%
O=C(Nc1ccc(-c2nc3ccccc3s2)c(OC(=O)c2ccccc2)c1)c1ccccc1,-5.7%,25.1µM*
O=C(NCc1ccco1)c1ccc2c(c1)N(Cc1ccc(Cl)cc1)C(=O)c1ccccc1S2(=O)=O,-4.0%,25.1µM*
CCCCCCCc1cc2ccccc2c(=O)o1,-3.8%,-7.5%
CCN(C(=O)CSc1nc2ccccc2n1CC(=O)N(C)C1CCCCC1)c1ccccc1,-1.0%,8.2%
COC(=O)c1sc(-c2ccccc2)cc1NC(=O)c1ccc(F)cc1,-3.1%,10µM*
